In PubChem BioAssay AID1159580 (chemical genetic matrix, 2015):
Among all 5,500 compounds or so, about 2,000 (36%) were called active. Roughly 18% stayed inconclusive and do not appear here. Cut-off read from the data, not from the text of the source: active = normalized growth mostly below about 0.91 (no sharp cut-off); inconclusive = no clear call, values can overlap the other calls; inactive = mostly above about 0.92. This is one part of the list.

Assay: chemical genetic growth profiling, strain panel (AID 1159580);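 note: tested at 20 µM; growth read once vehicle control cultures reached saturation at 30 °C; 1 = growth at the plate median or of vehicle wells; lower values mean less growth of the strain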
Settings: S. cerevisiae deletion strains, growth OD

Measured: normalized growth

CCOCN(C(=O)CCl)c1c(C)cccc1CC
inactive: locus YAL013W, strain DEP1, stronger effect = lower value 0.995 | locus YAL021C, strain ccr4, stronger effect = lower value 0.988 | locus YAL026C, strain drs2, stronger effect = lower value 0.998 | locus YAL030W, strain snc1, stronger effect = lower value 0.992 | locus YBL061C, strain skt5, stronger effect = lower value 0.994 | locus YBR009C, strain hhf1, stronger effect = lower value 0.994 | locus YBR021W, strain FUR4, stronger effect = lower value 1.01 | locus YBR023C, strain chs3, stronger effect = lower value 0.98 | locus YBR171W, strain sec66, stronger effect = lower value 0.971 | locus YBR229C, strain ROT2, stronger effect = lower value 0.992 | locus YBR231C, strain swc5, stronger effect = lower value 0.989 | locus YBR279W, strain paf1, stronger effect = lower value 0.999 | locus YCL011C, strain gbp2, stronger effect = lower value 0.998 | locus YCL016C, strain dcc1, stronger effect = lower value 0.991 | locus YCL029C, strain bik1, stronger effect = lower value 0.976 | locus YCL061C, strain MRC1, stronger effect = lower value 0.98 | locus YCL069W, strain vba3, stronger effect = lower value 0.992 | locus YCR088W, strain abp1, stronger effect = lower value 0.984 | locus YDL005C, strain med2, stronger effect = lower value 0.982 | locus YDL035C, strain GPR1, stronger effect = lower value 0.99 | locus YDL040C, strain nat1, stronger effect = lower value 1 | locus YDL074C, strain BRE1, stronger effect = lower value 1.03 | locus YDL101C, strain DUN1, stronger effect = lower value 0.983 | locus YDL134C, strain PPH21, stronger effect = lower value 0.995 | locus YDL185W, strain tfp1, stronger effect = lower value 0.967 | locus YDL192W, strain arf1, stronger effect = lower value 0.979 | locus YDR001C, strain nth1, stronger effect = lower value 0.991 | locus YDR069C, strain doa4, stronger effect = lower value 0.987 | locus YDR101C, strain arx1, stronger effect = lower value 0.98 | locus YDR137W, strain rgp1, stronger effect = lower value 0.975 | locus YDR150W, strain NUM1, stronger effect = lower value 0.954 | locus YDR159W, strain sac3, stronger effect = lower value 0.959 | locus YDR162C, strain NBP2, stronger effect = lower value 1 | locus YDR195W, strain ref2 0.982 | locus YDR297W, strain sur2, stronger effect = lower value 0.986 | locus YDR318W, strain mcm21, stronger effect = lower value 0.985 | locus YDR334W, strain swr1, stronger effect = lower value 0.986 | locus YDR335W, strain msn5, stronger effect = lower value 0.998 | locus YDR388W, stronger effect = lower value 0.978 | locus YDR392W, strain spt3, stronger effect = lower value 0.975 | locus YDR502C, strain sam2, stronger effect = lower value 0.974 | locus YEL003W, strain gim4, stronger effect = lower value 0.996 | locus YEL037C, strain rad23, stronger effect = lower value 0.994 | locus YEL061C, strain CIN8 (second series), stronger effect = lower value 0.994 | locus YEL061C, strain CIN8, stronger effect = lower value 0.991 | locus YER015W, strain faa2, stronger effect = lower value 0.993 | locus YER016W, strain bim1, stronger effect = lower value 0.994 | locus YER110C, stronger effect = lower value 0.978 | locus YER111C, strain swi4, stronger effect = lower value 0.997 | locus YER155C, strain BEM2 (second series), stronger effect = lower value 0.972 | locus YER155C, strain BEM2, stronger effect = lower value 0.993 | locus YER167W, strain BCK2, stronger effect = lower value 0.995 | locus YFR010W, strain ubp6, stronger effect = lower value 0.992 | locus YGL078C, strain dbp3, stronger effect = lower value 0.979 | locus YGL086W, strain mad1, stronger effect = lower value 0.983 | locus YGL167C, strain pmr1, stronger effect = lower value 0.985 | locus YGL173C, strain kem1, stronger effect = lower value 0.976 | locus YGL227W, strain vid30, stronger effect = lower value 0.983 | locus YGL240W, strain doc1, stronger effect = lower value 0.985 | locus YGL248W, strain PDE1, stronger effect = lower value 0.981 | locus YGL253W, strain hxk2, stronger effect = lower value 0.981 | locus YGR078C, strain PAC10, stronger effect = lower value 1 | locus YGR135W, strain pre9, stronger effect = lower value 0.982 | locus YGR229C, strain SMI1, stronger effect = lower value 1.01 | locus YGR252W, strain gcn5, stronger effect = lower value 1.04 | locus YHR013C, strain ard1, stronger effect = lower value 0.988 | locus YHR027C, strain rpn1, stronger effect = lower value 0.98 | locus YHR030C, strain SLT2, stronger effect = lower value 0.982 | locus YHR079C, strain IRE1 (second series), stronger effect = lower value 0.979 | locus YHR094C, strain hxt1, stronger effect = lower value 0.968 | locus YHR129C, strain ARP1, stronger effect = lower value 0.963 | locus YHR142W, strain chs7, stronger effect = lower value 1.04 | locus YHR200W, strain rpn10, stronger effect = lower value 0.988 | locus YIL066C, strain RNR3, stronger effect = lower value 0.976 | locus YIL073C, strain SPO22, stronger effect = lower value 0.856 | locus YIL125W, strain kgd1, stronger effect = lower value 0.997 | locus YIR030C, strain dcg1, stronger effect = lower value 0.972 | locus YJL092W, strain hpr5, stronger effect = lower value 0.985 | locus YJL095W, strain BCK1 (second series), stronger effect = lower value 0.996 | locus YJL095W, strain BCK1, stronger effect = lower value 1 | locus YJL115W, strain asf1, stronger effect = lower value 0.976 | locus YJL129C, strain trk1, stronger effect = lower value 1.01 | locus YJL134W, strain LCB3, stronger effect = lower value 0.987 | locus YJL154C, strain vps35, stronger effect = lower value 0.979 | locus YJL164C, strain tpk1, stronger effect = lower value 0.994 | locus YJL166W, strain qcr8, stronger effect = lower value 0.991 | locus YJL168C, strain set2, stronger effect = lower value 0.984 | locus YJL187C, strain SWE1 (second series), stronger effect = lower value 0.979 | locus YJL187C, strain SWE1, stronger effect = lower value 0.988
